Measurements published in PubChem BioAssay (NCI).
Several values for one entry are separate records, joined by “and”; a condition that tells them apart may be missing. Identical values can stand only once. About 83,000 compounds went through this panel and 20% of them were active in at least one assay; those are over-represented in the sample as a whole.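 Single-concentration screen, 48 h exposure, 96-well plates. Endpoint: percent growth. Below 10 = active.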

What was measured:
Assay in all cases: NCI-60 one-dose screen, 48 h (100 = growth as untreated, 0 = no growth, -100 = all killed)
Conditions in all cases: 10 µM unless noted
SK-MEL-2 melanoma = tested on: SK-MEL-2 melanoma
EKVX NSCLC = tested on: EKVX NSCLC
SN12C renal = tested on: SN12C renal
UO-31 renal = tested on: UO-31 renal
TK-10 renal = tested on: TK-10 renal
ACHN renal = tested on: ACHN renal
A498 renal = tested on: A498 renal
CCRF-CEM leukemia = tested on: CCRF-CEM leukemia
MOLT-4 leukemia = tested on: MOLT-4 leukemia
SR leukemia = tested on: SR leukemia
OVCAR-8 ovarian = tested on: OVCAR-8 ovarian
OVCAR-5 ovarian = tested on: OVCAR-5 ovarian
OVCAR-4 ovarian = tested on: OVCAR-4 ovarian
SK-OV-3 ovarian = tested on: SK-OV-3 ovarian
IGROV1 ovarian = tested on: IGROV1 ovarian
OVCAR-3 ovarian = tested on: OVCAR-3 ovarian
HS 578T breast = tested on: HS 578T breast
NCI/ADR-RES ovarian = tested on: NCI/ADR-RES ovarian
RPMI-8226 leukemia = tested on: RPMI-8226 leukemia
CAKI-1 renal = tested on: CAKI-1 renal

Measured: growth

O=C(Nc1ccccc1)OCC(CN1CCCCC1)OC(=O)Nc1ccccc1 (centres undefined)
inactive: SK-MEL-2 melanoma 85.6% and 108% | EKVX NSCLC 82.5% | SN12C renal 77.5% and 94% | UO-31 renal 53.5% and 66.7% | TK-10 renal 93.2% and 104% | ACHN renal 72.9% and 92.8% | A498 renal 79.5% and 68.7% | CCRF-CEM leukemia 82.3% | MOLT-4 leukemia 64.8% and 87.9% | SR leukemia 82.9% | OVCAR-8 ovarian 92.8% and 95.1% | OVCAR-5 ovarian 105% and 96.7% | OVCAR-4 ovarian 76.4% and 104% | SK-OV-3 ovarian 89.4% and 93.8% | IGROV1 ovarian 68.8% and 98.3% | OVCAR-3 ovarian 91.2% and 101% | HS 578T breast 91.6% | NCI/ADR-RES ovarian 85.6% and 96.1%

Cc1cc(Cl)nc(Nc2ccccc2)n1
inactive: SK-MEL-2 melanoma 106% | EKVX NSCLC 93.8% | SN12C renal 96.1% | UO-31 renal 102% | TK-10 renal 94.4% | ACHN renal 98.9% | A498 renal 93.3% | CCRF-CEM leukemia 99.3% | MOLT-4 leukemia 94.8% | SR leukemia 97.7% | RPMI-8226 leukemia 117% | OVCAR-8 ovarian 102% | OVCAR-5 ovarian 103% | OVCAR-4 ovarian 100% | SK-OV-3 ovarian 102% | IGROV1 ovarian 100% | OVCAR-3 ovarian 95.5% | NCI/ADR-RES ovarian 100%

O=COCCCc1ccccc1
inactive: SK-MEL-2 melanoma 101% | EKVX NSCLC 98.8% | SN12C renal 105% | UO-31 renal 93.2% | TK-10 renal 92.8% | ACHN renal 110% | A498 renal 83.2% | CCRF-CEM leukemia 108% | MOLT-4 leukemia 113% | SR leukemia 117% | RPMI-8226 leukemia 102% | OVCAR-8 ovarian 99.2% | OVCAR-5 ovarian 105% | OVCAR-4 ovarian 120% | SK-OV-3 ovarian 98.1% | IGROV1 ovarian 104% | OVCAR-3 ovarian 109% | HS 578T breast 96.6% | NCI/ADR-RES ovarian 108%

COc1ccccc1OCC(O)CO (centres undefined)
inactive: SK-MEL-2 melanoma 98.3% and 110% | EKVX NSCLC 102% and 83.5% | SN12C renal 95.2% and 103% | UO-31 renal 87.6% and 96.4% | ACHN renal 102% and 110% | CAKI-1 renal 90.8% | A498 renal 98% and 87.8% | CCRF-CEM leukemia 98.5% and 97.1% | MOLT-4 leukemia 144% and 121% | SR leukemia 116% and 124% | RPMI-8226 leukemia 76.7% | OVCAR-8 ovarian 115% and 104% | OVCAR-5 ovarian 103% | OVCAR-4 ovarian 110% and 101% | SK-OV-3 ovarian 106% and 121% | IGROV1 ovarian 123% and 114% | OVCAR-3 ovarian 107% and 125% | HS 578T breast 61.7% and 107%

O=C(O)/C=C/C=C/c1ccccc1
inactive: SK-MEL-2 melanoma 104% and 115% | EKVX NSCLC 100% | SN12C renal 96% and 106% | UO-31 renal 93.1% and 88.4% | TK-10 renal 97.3% and 106% | CAKI-1 renal 98.9% and 101% | A498 renal 73.4% | CCRF-CEM leukemia 102% and 95.1% | MOLT-4 leukemia 106% and 109% | SR leukemia 104% and 109% | RPMI-8226 leukemia 112% and 99.7% | OVCAR-8 ovarian 102% and 109% | OVCAR-5 ovarian 103% and 96.8% | OVCAR-4 ovarian 116% and 108% | SK-OV-3 ovarian 113% and 104% | IGROV1 ovarian 105% and 110% | OVCAR-3 ovarian 124% and 98.8% | HS 578T breast 109% and 108% | NCI/ADR-RES ovarian 111% and 102%

COc1ccc(S(=O)(=O)c2ccc(F)cc2)cc1
inactive: SK-MEL-2 melanoma 99% | EKVX NSCLC 122% | SN12C renal 97.8% | UO-31 renal 83.8% | ACHN renal 103% | CAKI-1 renal 108% | A498 renal 108% | CCRF-CEM leukemia 84.6% | MOLT-4 leukemia 92.3% | SR leukemia 87.4% | RPMI-8226 leukemia 80.7% | OVCAR-8 ovarian 97.3% | OVCAR-5 ovarian 99.9% | OVCAR-4 ovarian 100% | SK-OV-3 ovarian 108% | IGROV1 ovarian 120% | OVCAR-3 ovarian 107% | NCI/ADR-RES ovarian 95.3%

O=C(O)COc1ccccc1F
inactive: SK-MEL-2 melanoma 102% | EKVX NSCLC 111% | SN12C renal 98.3% | UO-31 renal 103% | ACHN renal 108% | CAKI-1 renal 93.2% | A498 renal 102% | CCRF-CEM leukemia 92.3% | MOLT-4 leukemia 95.3% | SR leukemia 99.5% | RPMI-8226 leukemia 98.4% | OVCAR-8 ovarian 116% | OVCAR-5 ovarian 104% | OVCAR-4 ovarian 111% | SK-OV-3 ovarian 119% | IGROV1 ovarian 105% | OVCAR-3 ovarian 108% | HS 578T breast 101% | NCI/ADR-RES ovarian 114%
